Results filed as inconclusive are left out. Calls of active or inactive are those of the source. The call rests on the fitted dose curve.

This test can be described thus: H358 Cell Viability Secondary Assay for qHTS Assay for Epigenetic Modulators. The conditions noted are these: H358 NSCLC viability, MTS absorbance, 4 days. The text has this:
NIH Molecular Libraries Screening Centers Network [MLSCN] NIH Chemical Genomics Center [NCGC] MLSCN Grant: 1 X01 MH079860-01 Assay Provider: Elisabeth D. Martinez, University of Texas SW Medical Center NCGC Assay Overview: This secondary assay characterizes selected actives identified in the qHTS of the Locus Derepression (LDR) assay (PubChem AID 597). The LDR assay detects the derepression of a GFP reporter that is stably integrated in a region of the genome of murine c127i mammary cells that is presumably silenced. Compounds that cause derepression of the locus to express GFP are identified by enumerating GFP positive cells using a laser-scanning microplate cytometer. Selected LDR actives were assayed for killing of H358 non-small cell lung carcinoma (NSCLC) cells. Certain epigenetic drugs, like histone deacetylase inhibitors, can block cancer cell growth. H358 cell viability was measured using Cell Titer 96 AQueous One (Promega), an assay which detects the ability of metabolically active cells to reduce a tetrazolium salt substrate (MTS), into a soluble formazan product that can be measured by colorimetry.
NCGC Assay Protocol Summary Viability assays: H358 cells were plated in 96-well flat bottom tissue culture dishes (Corning) and grown overnight at 37 C and 5% CO2, then treated with increasing concentrations of compounds, incubated for four days, and assayed for viability using the Cell Titer 96 AQueous One kit (Promega) according to the manufacturer's protocol. Absorbance at 490 nm and 650 nm (reference) was measured by a Spectra Max (Molecular Devices). Data were normalized to the untreated control (100% viability). Each cell line was tested in one or two independent assays, each containing 4 or 8 replicates. For further details, see R.L. Johnson, W. Huang, A. Jadhav, C.P. Austin, J. Inglese, E.D. Martinez, A Quantitative High-Throughput Screen Identifies Potential Epigenetic Modulators of Gene Expression, Analytical Biochemistry (2007), doi: 10.1016/j.ab.2007.12.028
As to `CN1C(=S)SC(c2ccccc2)N(C)C1c1ccccc1` (centres undefined), the call was inactive.

Turning to `O=Nc1ccc(O)c2ncccc12`, the Potency was 3000 nM (active).

As for `COc1ccc(C(NC(=O)C(C)C)c2ccc3cccnc3c2O)cc1` (centres undefined), the Potency is 200 nM (active).

`CC(/C=C/C(=O)NO)=C\[C@@H](C)C(=O)c1ccc(N(C)C)cc1`: the Potency is 40 nM (active).

On to `CC(C)C(=O)NC(c1ccc(N(C)C)cc1)c1ccc2cccnc2c1O` (centres undefined), for which the Potency is 200 nM (active).

For `CN1CCN(Cc2cc(Cl)c3cccnc3c2O)CC1`, the Potency was 2000 nM (active).

In the case of `O=C(CSc1cccc2cccnc12)NCc1ccccc1`, the outcome was inactive.

`CC(C)C(=O)NC(c1ccco1)c1cc([N+](=O)[O-])c2cccnc2c1O` (centres undefined): the Potency was 6000 nM (active).

On to `CC(C)C(=O)NC(c1ccco1)c1ccc2cccnc2c1O` (centres undefined), for which the Potency was 500 nM (active).

These data come from PubChem BioAssay AID1043 (National Center for Advancing Translational Sciences (NCATS), 2008).
